Measurements: PubChem BioAssay AID602405 (Broad Institute, 2012)
Out of some 360,000 compounds screened, about 350 (0.097%) were called active. No stated cut-off is given here; in the data, active means inhibition above about 16% (passing the limit was not always enough); inconclusive means no clear call, values can overlap the other calls; inactive means below that. Many of the other results were omitted from the sample, so actives are more common in it than they were.

Tested on: UDP-N-acetylbacillosamine N-acetyltransferase PglD (Campylobacter jejuni)
Assay: blockers of PglD enzyme activity – biochemical, DTNB colorimetric, single point, primary screen (AID 602405)
Conditions: purified PglD enzyme, DTNB colorimetric CoA detection; at 12.5 µM; hits give high values

inhibition, active:
C=CC1=C(C(=O)O)N2C(=O)[C@@H](NC(=O)/C(=N/OCC(=O)O)c3csc(N)n3)[C@H]2SC1 71%
CC(C)CCNC(=O)c1ccc2c(Cl)c3c(nc2c1)CCC3 58.9%
COc1ccc(NC(=O)C2=NNC(=O)CC2)cc1S(=O)(=O)N1CCCCC1 25.4%
Cc1ccc(C2=C/C(=C\c3cccnc3)C(=O)O2)cc1 49.3%

inhibition, inactive:
CCOC(=O)C1CCN(CC(=O)Nc2ccc(OC)c(S(=O)(=O)N3CCCCC3)c2)CC1 2.34%
Cc1ccccc1-c1ccc2c(c1)O[C@H](CN(C)C)[C@H](C)CN([C@@H](C)CO)S2(=O)=O 4.9%
COc1ccc(NC(=O)Nc2cccc3c2O[C@H](CN(C)C(=O)Nc2cccc4ccccc24)[C@H](C)CN([C@H](C)CO)C3=O)cc1 2.27%
CC=Cc1ccc2n(c1=O)C[C@@H]1[C@@H](CO)[C@H](C(=O)N3CCCCC3)[C@H]2N1C(=O)C1CCC1 (mixture of isomers) 2.61%
CCCNC(=O)Nc1ccc2c(c1)C(=O)N(C)C[C@H](OC)[C@H](C)CN[C@@H](C)CO2 1.64%
OC[C@@H]1Nc2ccc(-c3ccc(F)cc3)cc2[C@@H]2[C@H]1CCN2Cc1ccc(F)cc1 0.0285%
C[C@H](CO)N1C[C@H](C)[C@H](CN(C)S(=O)(=O)c2cn(C)cn2)OCCCC[C@H](C)Oc2ccc(N(C)C)cc2C1=O -2.91%
OC[C@@H]1Nc2ccc(-c3cccc(F)c3)cc2[C@H]2[C@@H]1CCN2Cc1ccncc1 -3.81%
CCCNC(=O)N(C)C[C@@H]1Oc2cc(-c3ccccc3)ccc2S(=O)(=O)N([C@H](C)CO)C[C@H]1C 3.76%
Cc1noc(C)c1NC(=O)Nc1ccc2c(c1)C(=O)N([C@H](C)CO)C[C@H](C)[C@H](CN(C)C(=O)C1CCCCC1)OCCCC[C@@H](C)O2 0.321%
CCC(=O)Nc1ccc2c(c1)C(=O)N(C)[C@@H]1CC[C@@H](CC(=O)N[C@@H](C)c3ccccc3)O[C@@H]1CO2 2.31%
C[C@H]1CN([C@@H](C)CO)C(=O)c2cccc(NC(=O)Nc3cccc4ccccc34)c2O[C@@H]1CN(C)C(=O)NC1CCCCC1 0.764%
O=C(NCCc1ccc(Cl)cc1)C1CCCN1C(=O)NCc1ccccc1 (stereo not drawn) 1.86%
COc1ccc(S(=O)(=O)NC(C)C(=O)N2CCCCCC2)cc1 (stereo not drawn) 2.86%
COc1ccc(NC(=O)Nc2ccc3c(c2)C(=O)N([C@@H](C)CO)C[C@H](C)[C@H](CN(C)C(=O)Nc2ccccc2)OCCCC[C@@H](C)O3)cc1 1.95%
COc1ccccc1S(=O)(=O)N1CC[C@@H]2[C@H](CO)Nc3ccc(-c4ccccc4F)cc3[C@@H]21 2.37%
C=CCOC(=O)C1=C(C)NC(C)=C(C(=O)OCC=C)C1c1cccs1 -1.12%
C[C@@H]1CN([C@H](C)CO)C(=O)Cc2cc(NS(=O)(=O)c3cccs3)ccc2O[C@H]1CN(C)C(=O)Nc1ccc2c(c1)OCO2 2.77%
CC(C)NC(=O)Nc1ccc2c(c1)C(=O)N([C@H](C)CO)C[C@@H](C)[C@@H](CN(C)S(=O)(=O)c1ccc(Cl)cc1)OCCCC[C@H](C)O2 1.05%
Cc1ccc(S(=O)(=O)Nc2ccc3c(c2)C(=O)N([C@H](C)CO)C[C@H](C)[C@@H](CN(C)C(=O)NC(C)C)OCCCC[C@@H](C)O3)cc1 -2.85%
COc1cccc(C(=O)Nc2ccc3c(c2)C(=O)N(C)[C@H]2CC[C@H](CC(=O)N[C@@H](C)c4ccccc4)O[C@H]2CO3)c1 0.936%
CC(C)CC#Cc1cnc2c(c1)C(=O)N([C@H](C)CO)C[C@H](C)[C@@H](CN(C)C(=O)Cc1cccnc1)O2 -1.63%
CCCNC(=O)N(C)C[C@H]1Oc2ncc(-c3cccc(C#N)c3)cc2C(=O)N([C@@H](C)CO)C[C@H]1C 0.216%
C[C@@H]1CCCCO[C@@H](CN(C)Cc2ccc(C(=O)O)cc2)[C@H](C)CN([C@H](C)CO)C(=O)c2cc(NC(=O)Nc3ccc(F)cc3)ccc2O1 0.576%
CCCC(=O)Nc1ccc(C(=O)NCCCn2ccnc2)cc1 -0.628%
C[C@@H]1CN([C@@H](C)CO)C(=O)Cc2cc(NS(=O)(=O)c3ccc(Cl)cc3)ccc2O[C@H]1CN(C)Cc1ccc(C(F)(F)F)cc1 3.04%
COc1ccc(NC(=O)Nc2cccc3c2O[C@H](CN(C)S(=O)(=O)c2ccc(F)cc2)[C@H](C)CN([C@H](C)CO)C3=O)cc1 2.54%
C/C=C/c1ccc2c(c1)O[C@H](CN(C)C(C)=O)[C@H](C)CN([C@H](C)CO)S2(=O)=O -0.698%
COc1cccc(S(=O)(=O)N2CCCCN3[C@H](CO)[C@H](c4ccc(-c5ccncc5)cc4)[C@H]3C2)c1 2.87%
CC(C)NC(=O)N[C@H]1C=C[C@H](CC(=O)NCCN2CCCC2)O[C@@H]1CO 0.57%
COc1cccc(S(=O)(=O)N[C@@H]2C=C[C@H](CC(=O)NC3CCC3)O[C@H]2CO)c1 -3.06%
C[C@H]1CN([C@@H](C)CO)C(=O)c2cccc(NC(=O)C3CCOCC3)c2O[C@H]1CN(C)S(C)(=O)=O -0.415%
C[C@@H]1CCCCO[C@H](CN(C)Cc2ccc(C(F)(F)F)cc2)[C@@H](C)CN([C@@H](C)CO)C(=O)c2cc(NC(=O)c3ccncc3)ccc2O1 3.05%
COc1ccc(-c2ccc3c(c2)O[C@@H](CN(C)CC2CCOCC2)[C@@H](C)CN([C@@H](C)CO)S3(=O)=O)cc1 -0.251%
Cc1ccc(S(=O)(=O)NCC[C@H]2CC[C@H](NC(=O)c3ccccn3)[C@@H](CO)O2)cc1 1.02%
CO[C@@H]1CN(C)C(=O)c2cc(NC(=O)NC3CCCCC3)ccc2OC[C@H](C)N(CC2CCOCC2)C[C@H]1C -1.39%
O=C(NNC(=O)c1ccco1)Nc1ccccc1 3.41%
CC(C)C#Cc1ccc([C@@H]2[C@H]3CN(C(=O)NC(C)C)CCCCN3[C@H]2CO)cc1 1.97%
CO[C@@H]1CN(C)C(=O)c2ccc(NC(=O)C3CCCCC3)cc2OC[C@@H](C)N(Cc2nccs2)C[C@@H]1C 1.22%
O=C(C[C@@H]1CC[C@H](NC(=O)C2CC2)[C@H](CO)O1)NCc1ccccc1Cl -4.45%
